Our source for the PBM binding z-score values is the supplement of paper PMC6555819.

Common to all, as to assay: PBM binding z-score (relative to random genomic background probes); higher = stronger binding; sequences stand for … in GC…GCGATTGACAGCGTAGAATGAAGG
The test system of assay [1] is FXR:RXRa (NR concentration 270 nM, RXRa partner concentration 90 nM). The method in brief:
(§1)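 Custom Agilent 4×180K protein-binding microarrays carried double-stranded probes, each with a 34-nt variable region. These regions held direct-repeat seeds, single-nucleotide variants, half-site ablations and random human genomic background sequences. Ligand-free nuclear receptor dimers were incubated on the arrays for 1 h, antibodies against each partner (one per run) detected binding, and scanned fluorescence was regression-normalized. Binding z-scores take the random background probes as reference.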

The subject of assay [2] is LXRa:RXRa (NR concentration 270 nM, RXRa partner concentration 90 nM). Summed up: as §1
The test system of assay [3] is LXRa homodimer (NR concentration 270 nM). The method in brief: as §1
Assay [4] deals with LXRb:RXRa (NR concentration 270 nM, RXRa partner concentration 90 nM). Summed up:
as §1

Assay [5] has as its system LXRb homodimer (NR concentration 270 nM). Summed up:
as §1

In assay [6] the test system is PPARa:RXRa (NR concentration 270 nM, RXRa partner concentration 90 nM). Summed up:
as §1

The test system of assay [7] is PPARg:RXRa (NR concentration 180 nM, RXRa partner concentration 90 nM). Summed up: as §1
Assay [8] relates to PPARg:RXRa 270nM:90nM, anti-RXR (NR concentration 270 nM, RXRa partner concentration 90 nM). Summed up:
as §1

Assay [9] deals with PPARg:RXRa 30nM:10nM, anti-RXR (NR concentration 30 nM, RXRa partner concentration 10 nM). The method in brief: as §1
The subject of assay [10] is PPARg:RXRa 90nM:30nM, anti-RXR (NR concentration 90 nM, RXRa partner concentration 30 nM). Summed up: as §1
In assay [11] the test system is PPARg:RXRa DBDmut IVT, anti-RXR (DBD mutation: RXRa K156A/R161A, NR concentration 270 nM, RXRa partner concentration 90 nM). The method in brief: as §1
For assay [12], the system named is PPARg:RXRa IVT, anti-PPARg (NR concentration 270 nM, RXRa partner concentration 90 nM). The method in brief: as §1
The subject of assay [13] is PPARg DBDmut:RXRa IVT, anti-PPARg (DBD mutation: PPARg1 K132A/R137A, NR concentration 270 nM, RXRa partner concentration 90 nM). Summed up:
as §1

Assay [14] relates to PPARg DBDmut IVT, anti-PPARg (DBD mutation: PPARg1 K132A/R137A, NR concentration 270 nM). The method in brief: as §1
The test system of assay [15] is PPARg homodimer (NR concentration 180 nM). Summed up: as §1
Assay [16] has as its system PXR:RXRa (NR concentration 270 nM, RXRa partner concentration 90 nM). The method in brief: as §1
Assay [17] has as its system PXR homodimer (NR concentration 270 nM). Summed up: as §1
Assay [18] deals with RARa:RXR (NR concentration 270 nM, RXRa partner concentration 90 nM). The method in brief: as §1
For assay [19], the system named is RARa homodimer (NR concentration 270 nM). Summed up: as §1
The test system of assay [20] is RARb:RXRa (NR concentration 270 nM, RXRa partner concentration 90 nM). The method in brief:
as §1

With CCTCGGAGGACAACACGAGGTCAGAGCTGCCAGA, the PBM binding z-score in [1] was 1.62; in [2] it was 2.84; in [3], 2.76; in [4], 1.58; in assay [5], -0.589; in [6] it was 2.22. Besides, the PBM binding z-score in [7] is 0.596; in assay [8] it was 0.153; in assay [9], -0.655; in [10], -0.293; in assay [11] it was 0.265; in assay [12] it was 0.387. The PBM binding z-score in assay [13] is -0.876; in [14] it was -1.22; in [15], 1.79; in [16] it was 3.06; in assay [17] it was 0.779; in [18], 3.03. The PBM binding z-score in [19] is 0.807; in assay [20], 2.96.

Regarding TAGCCTAGGTAATGGGCCAGTATACCACGCGAAC, the PBM binding z-score in assay [1] was -0.654; in assay [2], -0.856; in [3], -0.526; in [4], -0.351; in assay [5], -0.976; in assay [6], -0.193. Further, the PBM binding z-score was 0.503 in [7]; 0.264 in assay [8]; -0.0812 in [9]; -0.179 in [10]; -0.319 in assay [11]; 0.78 in assay [12]. Further, the PBM binding z-score was -0.42 in assay [13]; -0.561 in [14]; -0.148 in assay [15]; -0.351 in assay [16]; -0.609 in assay [17]; -0.221 in [18]. The PBM binding z-score was -0.573 in assay [19] and -0.295 in assay [20].

AATACAGGGTCACTAGGCAAGAGTAGGTACGAAT: the PBM binding z-score in assay [1] came out at 6.39; in assay [2] it was 4.96; in assay [3], 0.866; in assay [4], 3.82; in [5], 1.1; in [6] it was 5.59. For the same sequence, the PBM binding z-score in assay [7] worked out at 7.09; in assay [8] it was 5.74; in assay [9] it was 3.03; in assay [10] it was 4.6; in assay [11], 3.19; in [12] it was 4.81. Further, the PBM binding z-score in [13] was determined as 1.06; in [14], 0.858; in assay [15], 2.63; in assay [16], 3.06; in assay [17], 0.322; in [18], 4.1. The PBM binding z-score in assay [19] came out at 1.16; in assay [20], 4.13.

Take CGTCCAAGGTCAATGCTAAGTCAGTGAAAGCATT: the PBM binding z-score in [1] was 6.87; in assay [2], 4.59; in [3], 0.722; in assay [4], 3.58; in assay [5], 0.637; in assay [6] it was 4.73. Moreover, the PBM binding z-score in assay [7] turned out to be 3.59; in assay [8] it was 4.12; in [9], 0.983; in assay [10] it was 2.55; in assay [11], 2.98; in [12] it was 3.34. Further, the PBM binding z-score in assay [13] is 0.647; in [14] it was -0.584; in assay [15] it was 2.4; in [16], 3.51; in assay [17] it was 0.823; in assay [18] it was 4.32. Further, the PBM binding z-score in [19] turned out to be 0.642; in assay [20] it was 5.01.

Regarding CGAACTAGGTCATTGACAGGACAGGGAATAGTAA, the PBM binding z-score was 4.56 in [1]; 2.81 in assay [2]; 0.225 in assay [3]; 1.82 in assay [4]; -0.158 in assay [5]; 4.65 in assay [6]. The PBM binding z-score in [7] came out at 7.57; in [8], 6.18; in [9] it was 4.13; in assay [10], 5.76; in [11] it was 8.02; in assay [12], 8.21. Also, the PBM binding z-score in assay [13] was 2.18; in assay [14], 1.03; in assay [15], 1.49; in assay [16], 1.43; in [17], 0.107; in [18], 2.22. Also, the PBM binding z-score came out at 0.195 in assay [19] and 3.69 in assay [20].

TCGAGTAGGTTACCAATGGCGCATTCAGCTTTCT: the PBM binding z-score is 0.273 in [1]; 0.571 in assay [2]; -0.489 in [3]; 0.382 in assay [4]; -0.736 in [5]; 0.977 in assay [6]. Moreover, the PBM binding z-score worked out at 0.185 in assay [7]; 1.23 in assay [8]; 1.11 in [9]; 1.17 in [10]; 3.69 in [11]; 2.51 in assay [12]. For the same sequence, the PBM binding z-score in assay [13] was 0.479; in assay [14], -0.462; in assay [15], -0.236; in assay [16] it was 0.00763; in assay [17], -0.811; in assay [18], 0.064. Besides, the PBM binding z-score in [19] is -0.676; in assay [20], 0.628.

Consider TCATATAGATAAACAGGTGAAAGTCCGTAAGTTA, for which the PBM binding z-score in assay [1] came out at 1.22; in assay [2], 1.04; in [3], 0.611; in assay [4] it was 1.09; in assay [5], 0.473; in [6], 1.69. Further, the PBM binding z-score stood at 1.41 in assay [7]; 2.83 in assay [8]; 4.51 in assay [9]; 3.77 in assay [10]; 2.87 in assay [11]; 1.36 in assay [12]. Moreover, the PBM binding z-score in assay [13] was 0.902; in assay [14], 1.03; in assay [15] it was 1.33; in assay [16], 1.07; in assay [17], 0.573; in assay [18], 1.37. For the same sequence, the PBM binding z-score in assay [19] turned out to be 1.53; in [20], 0.536.
